Assay results from PubChem BioAssay (NCI).
This is part of a sample that, as a whole, favours compounds with a hit. Of some 79,000 tested, about 15% had one in any assay. A number with no mark means an inactive call. Activity calls are given as the source filed them. No stated cut-off is given here; in the data, active means growth inhibition above about 70%; inactive means the rest.

Experiments:
[1] = NCI Yeast Anticancer Drug Screen. Data for the rad50 strain (AID 155);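 further: 0% = growth of vehicle-only cultures of the same strain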; conditions: S. cerevisiae rad50 strain growth inhibition, active compounds read high
Outline: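 Yeast carrying a defined DNA repair defect were exposed to test compounds, and growth was compared with vehicle-treated controls to give percent inhibition.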

[2] = NCI Yeast Anticancer Drug Screen. Data for the mec2-1 strain (AID 157); conditions: S. cerevisiae mec2-1 strain, active compounds read high
Outline: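 Vehicle-treated cultures served as reference for growth inhibition of compound-exposed mec2-1 yeast.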

[3] = NCI Yeast Anticancer Drug Screen. Data for the sgs1 mgt1 strain (AID 161);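 further: 0% = growth of cultures given vehicle only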; conditions: S. cerevisiae sgs1 mgt1 strain, active compounds read high
Outline: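 Test agents were incubated with a DNA-repair-mutant yeast strain. Growth was then read and compared against vehicle-treated controls.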

[4] = NCI Yeast Anticancer Drug Screen. Data for the cln2 rad14 strain (AID 165);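 further: 0% = growth equal to vehicle treated cultures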; conditions: S. cerevisiae cln2 rad14 strain, active compounds read high
Outline: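 Each compound was tested on cln2 rad14 yeast. Inhibition of growth was calculated against vehicle-exposed controls.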

[5] = NCI Yeast Anticancer Drug Screen. Data for the bub3 strain (AID 167); conditions: S. cerevisiae bub3 mutant strain, active compounds read high
Outline: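 Compounds were applied to a genetically altered yeast strain carrying a cell-cycle control defect. Growth inhibition was scored against vehicle-treated controls.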

[6] = NCI Yeast Anticancer Drug Screen. Data for the mlh1 rad18 strain (AID 175); conditions: S. cerevisiae mlh1 rad18 strain growth inhibition, active compounds read high
Outline: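 Vehicle-treated cultures served as the reference for growth inhibition in a yeast strain carrying DNA damage repair alterations exposed to each compound.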

[7] = at 5.0 µM (retest, dose inferred, filed as 0.5)
[8] = at 50.0 µM (retest, dose inferred, filed as 5.0)

In the case of `COc1ccc(NNC(=O)c2ccccc2)cc1`, the growth inhibition [1, 7] is reported as 29%, the growth inhibition [1, 8] is reported as 97% (active) and the growth inhibition ([1]; at 50.0 µM) is reported as 96.3% (active). For the same compound, the growth inhibition [2, 7] was 9%, the growth inhibition [2, 8] was 95% (active) and the growth inhibition ([2]; at 50.0 µM) was 97.5% (active). For the same compound, the growth inhibition [3, 7] was 13%, the growth inhibition [3, 8] was 98% (active) and the growth inhibition ([3]; at 50.0 µM) was 96.3% (active). For the same compound, the growth inhibition [4, 7] was 3%, the growth inhibition [4, 8] was 97% (active) and the growth inhibition ([4]; at 50.0 µM) was 96.8% (active). The growth inhibition [5, 7] was -9%, the growth inhibition [5, 8] was 98% (active) and the growth inhibition ([5]; at 50.0 µM) was 98.2% (active). For the same compound, the growth inhibition [6, 7] was 13%, the growth inhibition [6, 8] was 98% (active) and the growth inhibition ([6]; at 50.0 µM) was 97.7% (active).
Work on `CCCCCCOC(=O)CCC(=O)OCCCCCC` yielded a growth inhibition [1, 7] of -7%, a growth inhibition [1, 8] of -20% and a growth inhibition ([1]; at 50.0 µM) of -2.7%. For the same compound, the growth inhibition [2, 7] was -3%, the growth inhibition [2, 8] was -20% and the growth inhibition ([2]; at 50.0 µM) was 17.9%. For the same compound, the growth inhibition [3, 7] was -1%, the growth inhibition [3, 8] was 15% and the growth inhibition ([3]; at 50.0 µM) was 23.5%. It also gave a growth inhibition [4, 7] of 32%, a growth inhibition [4, 8] of 23% and a growth inhibition ([4]; at 50.0 µM) of 41.1%. It also gave a growth inhibition [5, 7] of 16%, a growth inhibition [5, 8] of 43% and a growth inhibition ([5]; at 50.0 µM) of 63.8%. The growth inhibition [6, 7] was -15%, the growth inhibition [6, 8] was -9% and the growth inhibition ([6]; at 50.0 µM) was 24.1%.
In the case of `C=CC1(NC(=O)c2ccccc2)CCC(C(C)(C)C)CC1` (stereo not given), the growth inhibition [1, 7] is reported as -10%, the growth inhibition [1, 8] is reported as 96% (active) and the growth inhibition ([1]; at 50.0 µM) is reported as 48.9%. The growth inhibition [2, 7] was -5%, the growth inhibition [2, 8] was 89% (active) and the growth inhibition ([2]; at 50.0 µM) was -0.2%. For the same compound, the growth inhibition [3, 7] was -5%, the growth inhibition [3, 8] was 94% (active) and the growth inhibition ([3]; at 50.0 µM) was 43.6%. The growth inhibition [4, 7] was 5%, the growth inhibition [4, 8] was 86% (active) and the growth inhibition ([4]; at 50.0 µM) was 10.6%. For the same compound, the growth inhibition [5, 7] was 2%, the growth inhibition [5, 8] was 95% (active) and the growth inhibition ([5]; at 50.0 µM) was 49.9%. For the same compound, the growth inhibition [6, 7] was -7%, the growth inhibition [6, 8] was 93% (active) and the growth inhibition ([6]; at 50.0 µM) was 40.4%.
In the case of `C[n+]1cc2c3ccccc3ccc2c2ccccc21`, the growth inhibition [1, 7] is reported as 37%, the growth inhibition [1, 8] is reported as 79% (active) and the growth inhibition ([1]; at 50.0 µM) is reported as 59.3%. It also gave a growth inhibition [2, 7] of 37%, a growth inhibition [2, 8] of 69% and a growth inhibition ([2]; at 50.0 µM) of 53.2%. The growth inhibition [3, 7] was 32%, the growth inhibition [3, 8] was 66% and the growth inhibition ([3]; at 50.0 µM) was 75.2% (active). It also gave a growth inhibition [4, 7] of 26%, a growth inhibition [4, 8] of 45% and a growth inhibition ([4]; at 50.0 µM) of 56%. It also gave a growth inhibition [5, 7] of 7%, a growth inhibition [5, 8] of 57% and a growth inhibition ([5]; at 50.0 µM) of 47%. The growth inhibition [6, 7] was 39%, the growth inhibition [6, 8] was 83% (active) and the growth inhibition ([6]; at 50.0 µM) was 40.3%.
Compound `NSc1ccc(N)s1` has a growth inhibition [1, 7] of -1%, a growth inhibition [1, 8] of 11% and a growth inhibition ([1]; at 50.0 µM) of 37%. The growth inhibition [2, 7] was 6%, the growth inhibition [2, 8] was 12% and the growth inhibition ([2]; at 50.0 µM) was 28.9%. The growth inhibition [3, 7] was 1%, the growth inhibition [3, 8] was 13% and the growth inhibition ([3]; at 50.0 µM) was 50.6%. For the same compound, the growth inhibition [4, 7] was -7%, the growth inhibition [4, 8] was 6% and the growth inhibition ([4]; at 50.0 µM) was 36.9%. The growth inhibition [5, 7] was -3%, the growth inhibition [5, 8] was 14% and the growth inhibition ([5]; at 50.0 µM) was 87.7% (active). For the same compound, the growth inhibition [6, 7] was -1%, the growth inhibition [6, 8] was 12% and the growth inhibition ([6]; at 50.0 µM) was 58.6%.
Work on `O=C(O)c1ccc(N=CC2CO2)cc1` (stereo not given) yielded a growth inhibition [1, 7] of 23%, a growth inhibition [1, 8] of 11% and a growth inhibition ([1]; at 50.0 µM) of -2%. It also gave a growth inhibition [2, 7] of 44%, a growth inhibition [2, 8] of 64% and a growth inhibition ([2]; at 50.0 µM) of 0.45%. For the same compound, the growth inhibition [3, 7] was 13%, the growth inhibition [3, 8] was 10% and the growth inhibition ([3]; at 50.0 µM) was 7.05%. For the same compound, the growth inhibition [4, 7] was 96% (active), the growth inhibition [4, 8] was 99% (active) and the growth inhibition ([4]; at 50.0 µM) was 21.8%. The growth inhibition [5, 7] was 90% (active), the growth inhibition [5, 8] was 98% (active) and the growth inhibition ([5]; at 50.0 µM) was -10%. It also gave a growth inhibition [6, 7] of 32%, a growth inhibition [6, 8] of 22% and a growth inhibition ([6]; at 50.0 µM) of -3.15%.
In the case of `O=C(O)Cc1c(-c2noc(-c3ccccc3)c2CC(=O)O)noc1-c1ccccc1`, the growth inhibition [1, 7] is reported as -10%, the growth inhibition [1, 8] is reported as -3% and the growth inhibition ([1]; at 50.0 µM) is reported as 28.5%. For the same compound, the growth inhibition [2, 7] was 8%, the growth inhibition [2, 8] was -2% and the growth inhibition ([2]; at 50.0 µM) was 46.8%. It also gave a growth inhibition [3, 7] of -16%, a growth inhibition [3, 8] of -8% and a growth inhibition ([3]; at 50.0 µM) of 26.6%. For the same compound, the growth inhibition [4, 7] was 1%, the growth inhibition [4, 8] was -10% and the growth inhibition ([4]; at 50.0 µM) was 58.4%. The growth inhibition [5, 7] was -7%, the growth inhibition [5, 8] was 0% and the growth inhibition ([5]; at 50.0 µM) was 97.1% (active). The growth inhibition [6, 7] was 4%, the growth inhibition [6, 8] was -9% and the growth inhibition ([6]; at 50.0 µM) was 40.1%.
With `Cn1c(=O)cc2c3c(ccc(C(=O)O)c31)C(=O)c1ccccc1-2` the growth inhibition [1, 7] was 40%, the growth inhibition [1, 8] was 34% and the growth inhibition ([1]; at 50.0 µM) was 80.2% (active). The growth inhibition [2, 7] was 10%, the growth inhibition [2, 8] was 50% and the growth inhibition ([2]; at 50.0 µM) was 36.2%. It also gave a growth inhibition [3, 7] of 2%, a growth inhibition [3, 8] of 27% and a growth inhibition ([3]; at 50.0 µM) of 45.1%. It also gave a growth inhibition [4, 7] of -8%, a growth inhibition [4, 8] of 22% and a growth inhibition ([4]; at 50.0 µM) of 16.5%. It also gave a growth inhibition [5, 7] of 1%, a growth inhibition [5, 8] of 62% and a growth inhibition ([5]; at 50.0 µM) of 61.8%. For the same compound, the growth inhibition [6, 7] was 12%, the growth inhibition [6, 8] was 50% and the growth inhibition ([6]; at 50.0 µM) was 51.7%.
For `Nc1ccc(CCCCCc2ccc(N)cc2)cc1`, the growth inhibition [1, 7] was -3%, the growth inhibition [1, 8] was 80% (active) and the growth inhibition ([1]; at 50.0 µM) was 98.6% (active). For the same compound, the growth inhibition [2, 7] was -9%, the growth inhibition [2, 8] was 99% (active) and the growth inhibition ([2]; at 50.0 µM) was 99% (active). The growth inhibition [3, 7] was 10%, the growth inhibition [3, 8] was 96% (active) and the growth inhibition ([3]; at 50.0 µM) was 98.9% (active). The growth inhibition [4, 7] was 1%, the growth inhibition [4, 8] was 54% and the growth inhibition ([4]; at 50.0 µM) was 98% (active). The growth inhibition [5, 7] was -6%, the growth inhibition [5, 8] was 83% (active) and the growth inhibition ([5]; at 50.0 µM) was 98.7% (active). For the same compound, the growth inhibition [6, 7] was -1%, the growth inhibition [6, 8] was 98% (active) and the growth inhibition ([6]; at 50.0 µM) was 98.7% (active).
For `C/C(=N\OC(=O)c1ccccc1)[N+](=O)[O-]`, the growth inhibition [1, 7] was -50%, the growth inhibition [1, 8] was 98% (active) and the growth inhibition ([1]; at 50.0 µM) was 88.1% (active). The growth inhibition [2, 7] was -6%, the growth inhibition [2, 8] was 100% (active) and the growth inhibition ([2]; at 50.0 µM) was 77.8% (active). For the same compound, the growth inhibition [3, 7] was -11%, the growth inhibition [3, 8] was 99% (active) and the growth inhibition ([3]; at 50.0 µM) was 72% (active). For the same compound, the growth inhibition [4, 7] was -27%, the growth inhibition [4, 8] was 99% (active) and the growth inhibition ([4]; at 50.0 µM) was 81.8% (active). The growth inhibition [5, 7] was -61%, the growth inhibition [5, 8] was 85% (active) and the growth inhibition ([5]; at 50.0 µM) was 56.9%. The growth inhibition [6, 7] was -54%, the growth inhibition [6, 8] was 98% (active) and the growth inhibition ([6]; at 50.0 µM) was 65.4%.
